# Measured values as given in PubChem BioAssay AID485346 (Sanford-Burnham Center for Chemical Genomics, 2010).
# Out of some 330,000 compounds screened, about 10,000 (3%) were called active. This is one part of a sample in which actives are shown more often than they occur.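 The calls were made as follows: active = inhibition of at least 50% at 8 µM in the primary screen; inactive = the rest.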
# Molecular target: Protein Mdm4 (Homo sapiens) + E3 ubiquitin-protein ligase Mdm2 (Homo sapiens) (UniProt O15151+Q00987)
# Assay: inhibitors of human Mdm2-MdmX association, primary screen, cell-based, luminescence, split luciferase, SaOS-2, uHTS (AID 485346)
# Conditions: SaOS-2 split-luciferase Mdm2/MdmX complementation, at 8 µM, stronger effect = higher value
# Protein Mdm4 (Homo sapiens) + E3 ubiquitin-protein ligase Mdm2 (Homo sapiens), sequence (O15151 whole entry, looked up): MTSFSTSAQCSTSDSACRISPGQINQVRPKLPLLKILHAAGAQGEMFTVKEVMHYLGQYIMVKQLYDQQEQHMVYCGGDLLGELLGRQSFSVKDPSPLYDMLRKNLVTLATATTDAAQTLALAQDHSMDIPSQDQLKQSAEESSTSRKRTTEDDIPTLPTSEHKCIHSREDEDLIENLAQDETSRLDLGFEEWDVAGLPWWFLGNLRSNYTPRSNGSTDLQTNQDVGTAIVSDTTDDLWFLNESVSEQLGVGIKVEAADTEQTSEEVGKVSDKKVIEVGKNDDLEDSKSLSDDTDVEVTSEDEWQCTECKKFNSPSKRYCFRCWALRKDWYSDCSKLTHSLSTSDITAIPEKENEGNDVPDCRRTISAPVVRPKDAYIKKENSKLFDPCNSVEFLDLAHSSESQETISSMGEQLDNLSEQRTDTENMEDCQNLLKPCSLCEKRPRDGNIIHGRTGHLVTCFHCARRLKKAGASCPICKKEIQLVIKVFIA
# Protein Mdm4 (Homo sapiens) + E3 ubiquitin-protein ligase Mdm2 (Homo sapiens), sequence (Q00987 whole entry, looked up): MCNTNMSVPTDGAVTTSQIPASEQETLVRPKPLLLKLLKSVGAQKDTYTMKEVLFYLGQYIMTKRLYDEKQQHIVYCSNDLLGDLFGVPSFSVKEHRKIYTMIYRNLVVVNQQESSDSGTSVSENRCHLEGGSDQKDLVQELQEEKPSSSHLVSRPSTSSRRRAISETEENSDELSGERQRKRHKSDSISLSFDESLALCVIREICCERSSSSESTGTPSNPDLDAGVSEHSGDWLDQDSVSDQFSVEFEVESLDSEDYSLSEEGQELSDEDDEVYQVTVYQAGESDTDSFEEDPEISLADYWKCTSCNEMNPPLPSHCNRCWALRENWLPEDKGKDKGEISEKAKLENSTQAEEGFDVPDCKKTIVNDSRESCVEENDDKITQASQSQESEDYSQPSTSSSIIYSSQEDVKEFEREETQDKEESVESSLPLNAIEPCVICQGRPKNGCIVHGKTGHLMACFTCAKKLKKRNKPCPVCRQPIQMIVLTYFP
row,Structure (SMILES),inhibition
1,COc1cccc2cc(C(=O)N3CCN(C(=O)c4ccccc4)CC3)c(=O)oc12,13.1% (inactive)
2,COc1ccc(-c2cc(C(=O)N/N=C/c3cccnc3)c3ccccc3n2)c(OC)c1,-12.7% (inactive)
3,Cc1ccccc1C(OCCN(C)C)C1CCCCC1 (configuration not stated),25.8% (inactive)
4,COc1ccc(CCn2c(=N)c(C(=O)NCC3CCCO3)cc3c(=O)n4cccc(C)c4nc32)cc1OC (configuration not stated),64.4% (active)
5,Cc1ccccc1-n1nnc2c(=O)oc3ccccc3c21,8.39% (inactive)
6,Cc1ccc2nc(-c3ccccn3)cc(C(=O)Nc3ccc4c(c3)OCO4)c2c1,28.8% (inactive)
7,COC(=O)C1C(=O)NCC1c1ccc(C)cc1 (configuration not stated),13% (inactive)
8,CCc1cccc(NC(=O)COC(=O)c2cc(=O)c3ccccc3o2)c1,13.3% (inactive)
9,Cc1cc(C(=O)CSc2nc(N)cc(=O)[nH]2)c(C)n1Cc1ccco1,22.2% (inactive)
10,CCCCCCSc1ccc(-c2nc3ccc(Cl)cn3c2NCc2ccccc2)cc1,-24.5% (inactive)
11,CC1CN(C(=O)CCC(=O)NC2CCN(Cc3ccccc3)CC2)c2ccccc2O1 (configuration not stated),22.7% (inactive)
12,Brc1ccc(C2CC(c3ccccc3)=Nc3ccccc3N2)cc1 (configuration not stated),-130% (inactive)
13,COc1ccc(C2=NN(C(=O)c3ccccc3C(=O)O)C(c3ccccc3O)C2)cc1 (configuration not stated),-30.7% (inactive)
14,NC(=O)C1(C(N)=O)OC1c1ccc(Cl)cc1Cl (configuration not stated),20.9% (inactive)
15,O=C(CCCN1C(=O)/C(=C\c2ccccc2)SC1=S)Nc1ccccc1O,79.6% (active)
16,O=C(CN1CCCCC1)NC(=O)Nc1ccccc1F,12.7% (inactive)
17,C=CCN(CC=C)S(=O)(=O)c1ccc(C(=O)Nc2nc3c(s2)CCc2ccccc2-3)cc1,58.5% (active)
18,O=C(CCNC(=O)c1ccc(Cl)cc1)NC1CCCc2ccccc21 (configuration not stated),82.7% (active)
19,COc1ccc(C2C(C#N)=C(N)Oc3cc(N)ccc32)cc1OC (configuration not stated),50.9% (active)
20,COc1ccc(C)cc1-n1nnnc1SCc1nc2ccccc2c(=O)[nH]1,18.2% (inactive)
21,CCOc1cc(/C=N/Nc2cc(C)nc3ccc(C)cc23)ccc1O,3.4% (inactive)
22,Cc1nnc2n1N=C(c1ccccc1)CS2,17.5% (inactive)
23,Cc1cccc(N2O[C@H]3C=CC2CCCC3)n1,15.6% (inactive)

row,Structure (SMILES),inhibition
1,CCOC(=O)C1CCN(C(=O)c2ccccc2N(C)S(=O)(=O)c2ccccc2)CC1,-12.4% (inactive)
2,CC(=O)Oc1ccc(-c2nc3c(C)cccc3c(=O)o2)cc1,15.5% (inactive)
3,O=C(NC(=S)Nc1ccc2oc(=O)ccc2c1)c1ccc(-c2cccc(Cl)c2Cl)o1,80.7% (active)
4,O=c1c2c(ncn1Cc1ccccc1)nc1n2CCC1,19.7% (inactive)
5,COc1ccc(-c2nnc(SC(=O)N3c4ccccc4Sc4ccccc43)o2)cc1,69.1% (active)
6,COc1cccc(OC)c1C(=O)N1CCN(Cc2cccnc2)CC1,-4.03% (inactive)
7,O=[N+]([O-])c1ccc(Oc2ccc(F)cc2Br)c2ccncc12,78% (active)
8,Cc1ccccc1NC(=O)c1ccccc1NS(=O)(=O)c1cccc2cccnc12,11.2% (inactive)
9,CCc1ccccc1NC(=O)[C@@H]1CCC(=O)N1C1OC(=O)c2c1ccc(OC)c2OC (some centres not stated),18.1% (inactive)
10,COc1ccc([C@H]2CC(=O)C=C(c3ccc(OC(F)(F)F)cc3)C2)cc1OC,-6.36% (inactive)
11,Cc1cc(C)cc(NC(=O)C(c2ccccc2)N2CCN(CC(=O)N3CCCC3)CC2)c1 (configuration not stated),24% (inactive)
12,COc1ccc(OC)c(NC(=O)c2sc3nc(C)cc(C)c3c2N)c1,58.3% (active)
13,O=S(=O)(O)Oc1c[nH]c2ccccc12,12.5% (inactive)
14,S=c1[nH]nc(-c2ccc(Cl)cc2)n1CC1CCCO1 (configuration not stated),-1.54% (inactive)
15,CCCc1cc(=O)[nH]c(SCC(=O)OCc2ccccc2)n1,18.4% (inactive)
16,CCOc1cc(N2CCOCC2)c(OCC)cc1NC(=O)COc1cccc(Cl)c1,-4.41% (inactive)
17,Cc1occc1-c1nnc(SCC(=O)NC2(C#N)CCCC2)n1C,22.7% (inactive)
18,c1ccc(-c2cc(-c3ccccc3)[nH]n2)cc1,-145% (inactive)
19,O=C(Cc1ccccc1)Nc1cccc(NC(=O)c2ccccc2)c1,4.35% (inactive)
20,COc1ccc(CNS(=O)(=O)c2ccc(-c3cnc(C4CC4)o3)cc2)cc1,15.3% (inactive)
21,COc1ccc2cc(C3=CC(=O)C[C@H](c4ccc5c(c4)OCO5)C3)ccc2c1,3.41% (inactive)
22,O=C(Nc1ccc2c(c1)OCO2)C1CC1(Cl)Cl (configuration not stated),18% (inactive)
23,COc1ccc(NS(=O)(=O)c2cc(NC(=O)COc3ccccc3F)ccc2OC)cc1,14.4% (inactive)

row,Structure (SMILES),inhibition
1,COc1ccccc1N(C)S(=O)(=O)c1ccc(Cl)c(C(=O)N2CCC(C(N)=O)CC2)c1,-6.16% (inactive)
2,COc1ccc(C(C#N)N2N=C(C)CC2(C)C)cc1 (configuration not stated),-22.4% (inactive)
3,Cc1cccc(-n2c(C)cc(/C=N/NC(N)=S)c2C)c1,-13.2% (inactive)
4,Cc1ccc(OCc2nnc(NC(=O)OCC(C)C)s2)cc1,-16.4% (inactive)
5,N#Cc1c(NCCO)ccc([N+](=O)[O-])c1NCCO,-1.81% (inactive)
6,O=C(Cn1nnc(-c2ccccc2)n1)N/N=C/c1ccc(-c2ccc(Cl)cc2)o1,69.4% (active)
7,N#Cc1cccc(NC(=O)C2CCCN(C(=O)c3ccc(Cl)cc3)C2)c1 (configuration not stated),27.2% (inactive)
8,CCc1ccc(C(CNc2nc(C(F)(F)F)nc3ccccc23)N(C)C)cc1 (configuration not stated),20.9% (inactive)
9,CCOc1cc(NC(=S)NCc2ccco2)c(OCC)cc1NC(=O)c1ccco1,9.15% (inactive)
10,O=C(CC1SC(N2CCCC2)=NC1=O)Nc1ccc(C(=O)NCCc2ccc(F)cc2)cc1 (configuration not stated),33.7% (inactive)
11,CSc1nc(N(C)NC(=O)c2cccc(C)c2)c2ccccc2n1,63% (active)
12,COC(=O)Cc1ccc(OCC(=O)NC2CCCC2)cc1,8.06% (inactive)
13,O=C(NC1CCc2ccccc21)C12CN(Cc3ccccc3)CC1C(c1cccc([N+](=O)[O-])c1)=NO2 (configuration not stated),0.069% (inactive)
14,Cc1nc2nc(C)c(CCC(=O)N3CCN(c4ccccc4)CC3)c(C)n2n1,7.55% (inactive)
15,O=C(NC1(C(F)(F)F)NC(=O)N(Cc2cccnc2)C1=O)c1ccccc1Cl (configuration not stated),1.79% (inactive)
16,O=C1CSc2ccc(S(=O)(=O)NCc3ccccc3)cc2N1,-3.1% (inactive)
17,c1coc(CNc2ncnc3ccccc23)c1,-3.14% (inactive)
18,COC(=O)c1ccc(/C=N/OCC(=O)Nc2cc(F)ccc2F)cc1,-13.4% (inactive)
19,Cc1ccc(-c2csc(NC3OC(=O)c4ccccc43)n2)cc1 (configuration not stated),63.6% (active)
20,c1ccc2c(c1)C(=NC1CCCCC1)NC2=NC1CCCCC1,94.3% (active)
21,CCc1ccc(NC(=O)N2CCc3ccccc3C2)cc1,-51.8% (inactive)
22,CCN(CC(=O)NC(C)C)C(=O)c1cc(S(=O)(=O)N2CCCCC2)ccc1N1CCCCC1,2.7% (inactive)
23,CC(C)CCN1CCC(C)(NC(=O)c2ccccc2)C1=O (configuration not stated),-21.2% (inactive)

row,Structure (SMILES),inhibition
1,CC(OC(=O)CCCOc1ccccc1)C(=O)Nc1ccc(Cl)cn1 (configuration not stated),17.5% (inactive)
2,CN(C(=O)c1c(Cl)cnn1C)C12CC3CC(CC(C3)C1)C2,4.45% (inactive)
3,Cc1cccc(Nc2nc(-c3ccccc3)cs2)n1,-222% (inactive)
4,COc1c(C)c2c(c(O)c1C/C=C(\C)CCC(=O)O)C(=O)OC2,97.1% (active)
5,CCOc1ccc(NS(=O)(=O)c2ccc(C(=O)NCC(c3ccccc3OC)N3CCCC3)cc2)cc1 (configuration not stated),38.1% (inactive)
6,CCCCCCSc1ccc([C@@H]2[C@H]3C(=O)N(CC)C(=O)[C@H]3[C@]3(C(=O)OC)CCCCN23)cc1,29.8% (inactive)
7,COC(=O)CCCCCN1C(=O)NC(c2ccc(-c3ccccc3)cc2)C(C(=O)OCc2ccccc2)=C1C (configuration not stated),22.2% (inactive)
8,CC(NC(=O)c1ccc(N2CCNCC2)c([N+](=O)[O-])c1)C12CC3CC(CC(C3)C1)C2 (configuration not stated),101% (active)
9,COc1ccccc1N1CCN(c2ncnc3sc(C)c(-c4ccccc4)c23)CC1,69.2% (active)
10,C[n+]1cc(-c2ccccc2)oc1-c1ccccc1,-21.5% (inactive)
11,COc1cc([N+](=O)[O-])ccc1NC(=O)CN1CCCC1,-4.27% (inactive)
12,COc1cccc(/C=N/Nc2cc(C)nc(-c3ccccc3O)n2)c1O,93.4% (active)
13,COc1ccc2c(c1OC)C(=O)OC2Nc1nc(-c2ccccc2)cs1 (configuration not stated),98.5% (active)
14,Cc1cccc(C(=O)Nc2ccc(C(=O)N/N=C/c3cccc(C)n3)cc2)c1,8.86% (inactive)
15,CC(=O)c1ccc(OCCCC(=O)Nc2ccc(C)c(S(=O)(=O)N3CCOCC3)c2)cc1,13.1% (inactive)
16,COCCn1c(C)cc(C(=O)CN2c3cccc4cccc(c34)S2(=O)=O)c1C,5.95% (inactive)
17,O=C(O)CCn1c(O)c(C=C2N=c3ccccc3=N2)sc1=S,-11% (inactive)
18,Cc1ccc(OCC(=O)OC(C)CN(C)Cc2ccccc2)cc1 (configuration not stated),-13.3% (inactive)
19,COc1ccc(CCNC(=O)c2cnc(Cl)c(Cl)c2)cc1,-0.067% (inactive)
20,CCc1ccc(CN(C)C(C)C(=O)Nc2ccc(S(=O)(=O)N3CCCC3)cc2)cc1 (configuration not stated),20.1% (inactive)
21,O=C(CN1CCOCC1)Nc1cccc([N+](=O)[O-])c1,14.4% (inactive)
22,COc1ccc(N2CCC(CNC(=S)Nc3c(C)cccc3C)C2)cc1 (configuration not stated),0.075% (inactive)
23,O=c1oc2ccccc2c(CNc2ccccc2)c1[N+](=O)[O-],7.52% (inactive)
